# PubChem BioAssay (NCATS)
# Inconclusive results are not listed. A call without a number means that no potency is given here. The source made the active and inactive calls. Unless noted, the call rests on the fitted dose curve; in most records, active means well fitted curve in the direction sought with a large enough effect; inconclusive means small, poorly fitted or top-dose-only effect, or another doubt; inactive means no such curve, though single readings can be large; an effect the other way counts as inactive or inconclusive.
# Legend:
# [1] = target: Metallo-beta-lactamase type 2 (Klebsiella pneumoniae) (UniProt C7C422); assay: qHTS to identify inhibitors of the New Delhi Metallo-beta-lactamase (NDM): assay validation screen against the NCATS LOPAC Collection (AID 1794843);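 further: nitrocefin turnover by NDM-1 measured as 485 nm absorbance at plateau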
# How it was run: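 Enzyme 2 nM final, 50 mM HEPES pH 7.0, 1 uM ZnSO4, 0.01% Tween20; cpds in DMSO, preincub w/ enzyme; + nitrocefin (50 uM stock); A485 at plateau; no-enzyme column as blank.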
# [2] = target: Glutathione peroxidase 1 (Homo sapiens) (UniProt P07203); assay: Primary qHTS Assay for Inhibitors of Recombinant Selenoprotein Glutathione Peroxidase 1 (GPX1) (AID 1845191); further: nearly all actives have a fitted effect of over 65% in size
# How it was run: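 GPX1 10 nM, GR 100 nM, GSH 1 mM, NADPH 0.5 mM, CHP 0.5 mM (final). 30-min cpd preincubation, RT. Ex340/Em450 read t=0, t=15 min.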
# [3] = target: Phospholipid hydroperoxide glutathione peroxidase GPX4 (Homo sapiens) (UniProt P36969); assay: Primary qHTS Assay for Inhibitors of Recombinant Selenoprotein Glutathione Peroxidase 4 (GPX4) (AID 1845192); further: nearly all actives have a fitted effect of over 65% in size
# How it was run: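 qHTS, GR-coupled: GPX4 200 nM + cpd 30 min RT → GSH 1 mM, NADPH 0.5 mM, GR 100 nM → CHP 0.5 mM start; fluor 340/450 at t0 and t15 min; no-enzyme wells as control.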
# [4] = target: Catechol O-methyltransferase (Homo sapiens) (UniProt P21964); assay: Confirmatory Screen for Target Class Profiling of Small Molecule Inhibitors of Methyltransferases (AID 1745852; calls by dose curve); settings: MTase-Glo luminescence, SAH detection, recombinant enzyme; measured here: COMT max response; stronger effect = lower value
# [5] = target: Guanidinoacetate N-methyltransferase (Homo sapiens) (UniProt Q14353); assay: as above; settings: MTase-Glo luminescence, SAH detection, recombinant enzyme; activity change, negative = inhibition: at 57.3 µM (top of the series)
# [6] = target: Nicotinamide N-methyltransferase (Homo sapiens) (UniProt P40261); assay: as above; settings: MTase-Glo luminescence, SAH detection, recombinant enzyme; measured here: NNMT max response; stronger effect = lower value
# [7] = target: Phenylethanolamine N-methyltransferase (Homo sapiens) (UniProt P11086); assay: as above; settings: MTase-Glo luminescence, SAH detection, recombinant enzyme; measured here: PNMT max response; stronger effect = lower value
# [8] = NCATS anti-infectives library activity on HEK293 viability as a counter-qHTS vs the C. elegans viability qHTS (AID 1745854);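 further: HEK293 cells exposed to compounds for 24 hr before the viability read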
# How it was run: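 Counter-screen for cytotoxicity: HEK293, 24 hr, 37C, compounds up to 41.7 uM final (a dilution series, 1:5). Readout CellTiter-Glo luminescence, 10 min RT. Digitonin control, 83.3 uM final.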
# [9] = Quantitative High-Throughput drug screen in 47 multiple myeloma cell lines against the NCATS MIPE library collection: EJM_DSMZ cell viability assay (AID 1918926; further: nearly all actives have a fitted effect of over 30% in size; further: potency means the concentration at half of the fitted maximal effect)
# How it was run: (§1)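 Approved and investigational drugs from MIPE 4.0 were added by pin tool to 500 cells per well. After 48 hours at 37C, ATP-based CellTiter-Glo luminescence indicated remaining viability.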
# [10] = Quantitative High-Throughput drug screen in 47 multiple myeloma cell lines against the NCATS MIPE library collection: ARD_JJKsccE7 cell viability assay (AID 1918929)
# How it was run: as §1
# [11] = target: Nuclear receptor subfamily 1 group I member 3 (Homo sapiens) (UniProt Q14994); assay: Primary qHTS for antagonist of constitutive androstane receptor (CAR) against the NCATS DSHEA and TCM libraries (AID 1794836)
# How it was run: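 HepG2 cells stably carrying hCAR and a CYP2B6 luciferase reporter (2,500 cells/well) attached for 5 h, then received compounds with 48 uM CITCO for 24 h at 37C. ONE-Glo luminescence read antagonism; CellTiter-Fluor (405/540 nm) gave viability.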
# [12] = Quantitative High-Throughput drug screen in 47 multiple myeloma cell lines against the NCATS MIPE library collection: FR4_PLB cell viability assay (AID 1918924; further: nearly all actives have a fitted effect of over 35% in size; further: potency means the concentration at half of the fitted maximal effect)
# How it was run: (§2)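 qHTS of the MIPE 4.0 collection: 500 myeloma cells/well, 48 h drug exposure at 37C in 5% CO2, then CellTiter-Glo for 5 min at room temperature before luminescence reading.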
# [13] = Quantitative High-Throughput drug screen in 47 multiple myeloma cell lines against the NCATS MIPE library collection: Delta47_JCRB cell viability assay (AID 1918925; further: nearly all actives have a fitted effect of over 45% in size; further: potency means the concentration at half of the fitted maximal effect)
# How it was run: as §1
# [14] = Quantitative High-Throughput drug screen in 47 multiple myeloma cell lines against the NCATS MIPE library collection: AMO1_DSMZ cell viability assay (AID 1918927; further: nearly all actives have a fitted effect of over 30% in size)
# How it was run: as §1
# [15] = Quantitative High-Throughput drug screen in 47 multiple myeloma cell lines against the NCATS MIPE library collection: Karpas620_DSMZ cell viability assay (AID 1918959); further: nearly all actives have a fitted effect of over 30% in size; further: potency means the concentration at half of the fitted maximal effect
# How it was run: as §2
# [16] = target: Luciferin 4-monooxygenase (Photinus pyralis) (UniProt P08659); assay: Primary firefly luciferase (FLuc) qHTS assay for identification of artifact compounds. (AID 1845220); settings: outcome: dose series up to 54.1 µM unless noted; further: nearly all actives have a fitted effect of over 60% in size
# How it was run: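 qHTS, 15 min compound preincubation with substrate (10 uM luciferin, 10 uM ATP) at RT, then 10 nM FLuc; 5 min; luminescence; % inhibition vs no-enzyme/DMSO controls, 4-parameter Hill fit.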
# [17] = Primary fluorescence-based thiol-reactive (MSTI) qHTS assay for identification of artifact compounds. (AID 1845221);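 further: thiol-reactive compounds lower the probe fluorescence signal; nearly all actives have a fitted effect of over 65% in size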
# How it was run: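 Probe: MSTI 4 uM, PBS pH 7.4, 2% DMSO. Incubation 1 h, RT, light-protected. Readout fluorescence 525/598 nm.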
# [18] = Primary redox qHTS assay for identification of artifact compounds. (AID 1845223)
# How it was run: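 Redox-cycling detection via DTT (250 uM final) oxidation coupled to Amplex Red (25 uM)/HRP (250 mU/mL) in HBSS. 15 min preincubation plus 30 min after DTT, room temperature. Ex/Em 525/598 nm; 4-parameter Hill fit against DMSO and 10 uM DA3003.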
# Chain of Phospholipid hydroperoxide glutathione peroxidase GPX4 (Homo sapiens) (P36969 whole entry, looked up): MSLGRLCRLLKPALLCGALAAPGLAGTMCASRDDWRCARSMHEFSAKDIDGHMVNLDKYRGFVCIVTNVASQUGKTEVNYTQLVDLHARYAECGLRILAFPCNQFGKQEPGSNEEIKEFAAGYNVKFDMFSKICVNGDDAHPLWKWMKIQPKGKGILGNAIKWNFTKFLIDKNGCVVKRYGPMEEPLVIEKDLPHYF
# Chain of Metallo-beta-lactamase type 2 (Klebsiella pneumoniae) (C7C422 whole entry, looked up): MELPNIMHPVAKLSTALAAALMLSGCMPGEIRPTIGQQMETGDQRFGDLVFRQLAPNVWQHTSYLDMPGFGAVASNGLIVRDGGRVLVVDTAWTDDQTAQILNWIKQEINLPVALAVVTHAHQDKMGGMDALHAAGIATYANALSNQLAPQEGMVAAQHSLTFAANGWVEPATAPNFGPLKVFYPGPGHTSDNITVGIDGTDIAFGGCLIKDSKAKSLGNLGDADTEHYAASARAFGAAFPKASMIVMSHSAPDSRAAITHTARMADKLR
# Chain of Glutathione peroxidase 1 (Homo sapiens) (P07203 whole entry, looked up): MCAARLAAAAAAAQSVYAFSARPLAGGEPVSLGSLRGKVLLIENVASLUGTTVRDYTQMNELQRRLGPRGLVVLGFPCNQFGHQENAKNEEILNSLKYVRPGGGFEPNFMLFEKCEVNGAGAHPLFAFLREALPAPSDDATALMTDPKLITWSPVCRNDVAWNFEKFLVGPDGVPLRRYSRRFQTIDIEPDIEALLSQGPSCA
# Chain of Nicotinamide N-methyltransferase (Homo sapiens) (P40261 whole entry, looked up): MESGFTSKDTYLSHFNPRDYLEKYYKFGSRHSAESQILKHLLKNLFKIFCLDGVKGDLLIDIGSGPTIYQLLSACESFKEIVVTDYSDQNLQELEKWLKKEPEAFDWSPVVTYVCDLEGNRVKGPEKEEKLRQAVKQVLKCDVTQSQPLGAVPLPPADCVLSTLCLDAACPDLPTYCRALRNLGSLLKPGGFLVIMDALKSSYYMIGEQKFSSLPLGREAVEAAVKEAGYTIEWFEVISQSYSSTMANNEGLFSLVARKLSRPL
# Chain of Catechol O-methyltransferase (Homo sapiens) (P21964 whole entry, looked up): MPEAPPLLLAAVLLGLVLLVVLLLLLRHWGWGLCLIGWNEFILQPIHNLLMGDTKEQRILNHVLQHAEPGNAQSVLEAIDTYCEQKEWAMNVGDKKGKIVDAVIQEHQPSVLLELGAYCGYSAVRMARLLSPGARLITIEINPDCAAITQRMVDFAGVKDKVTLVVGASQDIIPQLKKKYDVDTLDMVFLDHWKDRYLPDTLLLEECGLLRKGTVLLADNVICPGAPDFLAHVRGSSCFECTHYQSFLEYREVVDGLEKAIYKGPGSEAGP
# Chain of Phenylethanolamine N-methyltransferase (Homo sapiens) (P11086 whole entry, looked up): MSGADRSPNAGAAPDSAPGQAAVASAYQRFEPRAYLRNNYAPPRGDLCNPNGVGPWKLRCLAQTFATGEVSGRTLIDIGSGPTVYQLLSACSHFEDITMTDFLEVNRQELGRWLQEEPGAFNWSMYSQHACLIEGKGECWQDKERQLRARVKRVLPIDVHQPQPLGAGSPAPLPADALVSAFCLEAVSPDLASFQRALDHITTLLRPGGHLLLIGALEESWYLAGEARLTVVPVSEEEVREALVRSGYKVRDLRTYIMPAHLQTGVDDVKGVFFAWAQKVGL
# Chain of Nuclear receptor subfamily 1 group I member 3 (Homo sapiens) (Q14994 whole entry, looked up): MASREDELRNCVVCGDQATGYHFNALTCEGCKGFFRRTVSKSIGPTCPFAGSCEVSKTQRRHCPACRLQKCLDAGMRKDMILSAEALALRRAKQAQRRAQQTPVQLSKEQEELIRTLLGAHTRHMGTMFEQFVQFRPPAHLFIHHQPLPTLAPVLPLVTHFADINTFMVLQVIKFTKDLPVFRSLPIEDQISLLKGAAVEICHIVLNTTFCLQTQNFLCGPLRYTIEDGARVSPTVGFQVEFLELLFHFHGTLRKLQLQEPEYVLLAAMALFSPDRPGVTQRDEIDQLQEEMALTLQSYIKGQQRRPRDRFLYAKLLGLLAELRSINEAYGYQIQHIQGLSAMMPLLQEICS
compound,measurement,setting,value
CN1C2CCC1CC(OC(=O)c1cc(Cl)cc(Cl)c1)C2 (stereo not drawn),outcome,[1],inactive
same,Potency,[2],inactive
same,Potency,[3],inactive
NCCc1c[nH]c2ccccc12,activity,[4],-4.15%
same,"activity change, negative = inhibition",[5],2.74%
same,activity,[6],-8.81%
same,activity,[7],-14.8%
same,outcome,[1],inactive
same,Potency,[2],inactive
same,Potency,[3],inactive
C[C@]12CCC3C(CC[C@H]4C[C@H](O)CC[C@]34C)C1CC[C@@H]2C(=O)CO (stereo partly drawn),outcome,[1],inactive
same,Potency,[2],inactive
same,Potency,[3],inactive
NC(=NCCC[C@H](N)C(=O)O)N[N+](=O)[O-],outcome,[1],inactive
same,Potency,[2],inactive
same,Potency,[3],inactive
O=S(=O)(CC1CS1)c1ccc(Oc2ccccc2)cc1 (stereo not drawn),Potency,[8],inactive
same,Potency,[2],inactive
same,Potency,[3],inactive
same,Potency,[9],20.9 µM (active)
same,Potency,[10],inactive
Cn1cnc(CCN)c1,activity,[4],2.37%
same,"activity change, negative = inhibition",[5],1.75%
same,activity,[6],-8.03%
same,activity,[7],3.1%
same,outcome,[1],inactive
same,Potency,[2],inactive
same,Potency,[3],inactive
CC(C)Oc1cccnc1N(C)C1CCN(Cc2ccccc2)CC1,outcome,[1],inactive
same,Potency,[2],inactive
same,Potency,[3],inactive
CC1=C(C/C=C(\C)CCC[C@H](C)CCC[C@H](C)CCCC(C)C)C(=O)c2ccccc2C1=O,outcome,[11],inactive
CCC(=O)O[C@@H]1C=C2CCC3C(CCC4(C)C3CC[C@@H]4OC(=O)CC)C2CC1 (stereo partly drawn),Potency,[2],inactive
same,Potency,[3],inactive
C[C@]12N[C@H](Cc3ccccc31)c1ccccc12,Potency,[2],inactive
same,Potency,[3],inactive
COC(=O)[C@@H](N)CCCN=C(N)N[N+](=O)[O-],outcome,[1],inactive
same,Potency,[2],inactive
same,Potency,[3],inactive
same,Potency,[12],inactive
same,Potency,[13],inactive
same,Potency,[9],inactive
same,Potency,[14],inactive
same,Potency,[10],inactive
same,Potency,[15],inactive
COc1cc(C(O)CN)ccc1O (stereo not drawn),outcome,[1],inactive
same,Potency,[2],inactive
same,Potency,[3],inactive
S=C(NC1CCCCC1)N1CCC(c2cnc[nH]2)CC1,outcome,[1],inactive
same,Potency,[2],inactive
same,Potency,[3],inactive
same,outcome,[16],inactive
same,Potency,[17],inactive
same,outcome,[18],inactive
c1ccc2sc(C3(N4CCCCC4)CCCCC3)cc2c1,outcome,[1],inactive
same,Potency,[2],inactive
same,Potency,[3],inactive
CCCN(CCC)C1CCc2ccc(O)cc2C1 (stereo not drawn),outcome,[1],inactive
same,Potency,[2],inactive
same,Potency,[3],inactive
O=[N+]([O-])/N=C1\NCCN1Cc1ccc(Cl)nc1,Potency,[2],inactive
same,Potency,[3],inactive
COC(=O)c1cncn1C(C)c1ccccc1 (stereo not drawn),Potency,[2],inactive
same,Potency,[3],inactive
c1ccc(CCCN2CCN(CCOC(c3ccccc3)c3ccccc3)CC2)cc1,outcome,[1],inactive
same,Potency,[2],inactive
same,Potency,[3],inactive
same,Potency,[12],23.5 µM (active)
same,Potency,[13],16.6 µM (active)
same,Potency,[10],inactive
same,Potency,[15],inactive
O=C(O)[C@@H]1CCN1,Potency,[2],inactive
same,Potency,[3],inactive
C=CCN1CC[C@]23CCCCC2[C@H]1Cc1ccc(O)cc13 (stereo partly drawn),outcome,[1],inactive
same,Potency,[2],inactive
same,Potency,[3],inactive
CC1=NN=C(c2ccc(N)cc2)c2cc3c(cc2C1)OCO3,outcome,[1],inactive
same,Potency,[2],inactive
same,Potency,[3],inactive
same,Potency,[12],inactive
same,Potency,[13],inactive
same,Potency,[9],inactive
same,Potency,[15],20.9 µM (active)
